In PubChem BioAssay (NCI):
About 83,000 compounds went through this panel and 20% of them were active in at least one assay; those are over-represented in the sample as a whole.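 Compound tested at a single concentration for 48 hours in 96-well plates; a percent growth value below 10 was scored as active.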 Unmarked numbers belong to inactive results. Calls of active or inactive are those of the source.

Legend:
Test in all cases: NCI-60 one-dose screen, 48 h (100 = growth as untreated, 0 = no growth, -100 = all killed)
Details in all cases: 10 µM
[1] = tested on: HCT-15 colon
[2] = tested on: HT29 colon
[3] = tested on: SNB-75 CNS
[4] = tested on: SNB-19 CNS
[5] = tested on: U251 CNS
[6] = tested on: PC-3 prostate
[7] = tested on: SK-MEL-5 melanoma
[8] = tested on: UACC-62 melanoma
[9] = tested on: LOX IMVI melanoma
[10] = tested on: SK-MEL-28 melanoma

SMILES	growth [1]	growth [2]	growth [3]	growth [4]	growth [5]	growth [6]	growth [7]	growth [8]	growth [9]	growth [10]
CC(C)C(C)C(N)C(=O)O (stereo not given)	97.6%	107%	95.2%	115%	103%	98.2%	102%	113%	96%	108%
CCc1ccc(-c2nnc(COc3ccc(-c4nc5ccc(C)cc5[nH]4)cc3OC)o2)cc1	21.9%	48.9%	-50% (active)	77.5%	25.5%	36.6%	15.3%	79.6%	48.2%	77.4%
O=[N+]([O-])c1cc2ncccc2c2ncccc12	71.9%	102%	88.2%	96%	102%	77.8%	72.1%	76.4%	45.5%	92%
COc1ccc(Cn2cc3c(c2-c2cc(OC)c(OC)c(OC)c2)CCc2cnoc2-3)cc1N	17.5%	8.78% (active)	50.5%	44.6%	23.2%	31.1%	-17.9% (active)	50.5%	18.7%	62%
COc1cc(Nc2ccnc(N3CCN(c4ccnc5cc(Cl)ccc45)CC3)n2)cc(OC)c1	9.9% (active)	-15.1% (active)	-13.9% (active)	39.1%	12.6%	3.31% (active)	-55.2% (active)	-21.6% (active)	3.24% (active)	11.9%
O=S(=O)(NCl)c1ccccc1	102%	106%	84.3%	104%	95.9%	99.1%	103%	106%	97.1%	97.1%
COc1cc(/C=C/C(=O)c2cc(-c3ccccc3)ccc2O)cc(OC)c1OC	70%	82.4%	93.1%	93.3%	75.7%	49.4%	51.8%	58.8%	52.6%	98.1%
COc1ccc(-c2cc(/C=C/C(=O)c3ccc(N)cc3)[nH]n2)cc1OC	26%	22.6%	36.8%	51.6%	28.5%	41.8%	63.4%	71.2%	-45.5% (active)	41.9%
COc1ccc(OC)c([N+](=O)[O-])c1C=O	104%	55.6%	85.8%	101%	105%	92.9%	96.1%	100%	83.4%	103%
CC(=O)Nc1ccc(Sc2ccc(NC(C)=O)cc2)cc1	98.9%	91.2%	84.1%	106%	95.9%	65.5%	105%	96.5%	96.3%	102%
COc1c(C)c(C)c(OC)c2c1[nH]c(=O)c1c3cccnc3cn21	118%	104%	106%	108%	106%	97.3%	119%	98.4%	107%	125%
O=C(NCc1cn(Cc2cccc(Oc3ccccc3)c2)nn1)c1cccnc1Nc1ccccc1	30.7%	47.8%	54.2%	67.1%	42.2%	44.5%	40.8%	53.5%	45.1%	47.8%
CCOCC[P+](c1ccccc1)(c1ccccc1)c1ccccc1	98.8%	34.2%	46.7%	48%	38.3%	33.4%	21.6%	33%	52.5%	67.9%
CCN(Cc1ccccc1)C1CCN(Cc2cc(Br)ccc2O)CC1	50.1%	13.3%	49.2%	65.7%	43.9%	45.7%	32.1%	51.7%	54.9%	76.1%
CC(=O)Nc1nc(C)c(C(=O)NNC=O)s1	99.5%	99.8%	94.8%	117%	109%	91.6%	104%	97.1%	104%	104%
CNC(=S)Sc1ccc([N+](=O)[O-])cc1[N+](=O)[O-]	36.8%	4.84% (active)	88.1%	94.3%	72.5%	84.4%	44.8%	81.6%	19.3%	66.1%
NC1CCC(Nc2nc(NCc3cc(Cl)ccc3O)c3ncn(C4CCCC4)c3n2)CC1 (stereo not given)	-10.1% (active)	-16.9% (active)	-85.8% (active)	9.87% (active)	-22.8% (active)	-8.24% (active)	-93.7% (active)	-58.8% (active)	-73.7% (active)	-44.7% (active)
Fc1cc(-c2ncc(-c3cc(F)c(F)c(F)c3)c(NC3CCCCCC3)n2)cc(F)c1F	97%	115%	85.7%	99.7%	83.4%	90.6%	98.1%	89.4%	102%	98.4%
NC1CCC(Nc2nc(NCc3ccc(-c4ccccc4O)nc3)c3ncn(C4CCCC4)c3n2)CC1 (stereo not given)	-4.18% (active)	-22.5% (active)	-70.1% (active)	8.53% (active)	-23% (active)	-3.87% (active)	-94.1% (active)	-55% (active)	-82.8% (active)	-58.9% (active)
Fc1ccc(-c2cc(C(Cl)Cl)no2)cc1	96.9%	114%	72.4%	94.7%	108%	93%	94.3%	92.8%	101%	109%
COC(=O)c1ccc(Cn2ccc(=O)[nH]c2=O)cc1	101%	99.5%	90.6%	110%	112%	98.4%	109%	105%	98.4%	111%
C=CCn1ccc(=O)nc1SC	110%	97.6%	91.2%	106%	102%	95.7%	112%	105%	99.7%	112%
CC(=O)OC1Oc2ccccc2-c2oc(=O)c(-c3cc(=O)oc4cc(O)ccc34)cc21 (stereo not given)	80.8%	86.9%	76%	95%	89.6%	75.9%	80.1%	84.9%	83.8%	111%
O=[N+]([O-])C1CC2C=CC1C2 (stereo not given)	100%	99%	93.1%	109%	101%	96.9%	106%	103%	95.6%	110%
CCCCCCCCCCN=C(c1ccc(N(C)C)cc1)c1ccc(N(C)C)cc1	12.9%	9.42% (active)	33.1%	31.8%	21.3%	30.7%	0.192% (active)	31.7%	42.1%	59.7%
Cn1c([N+](=O)[O-])cnc1/C=C1\Oc2ccc(Br)cc2C1=O	-40.8% (active)	-31.4% (active)	8.51% (active)	1.52% (active)	-29.6% (active)	-24.7% (active)	-89.2% (active)	-73.7% (active)	-52.3% (active)	-13.7% (active)
CCCCOCC(=O)NC(NP(=O)(N(C)C)N(C)C)C(Cl)(Cl)Cl (stereo not given)	140%	122%	106%	107%	120%	113%	118%	103%	110%	125%
COc1cccc(C(=O)N(c2ccc(F)c(F)c2)C(C(=O)NC(C)(C)C)c2cc3c(C)cc(C)cc3nc2Cl)c1 (stereo not given)	56.5%	71.1%	62.9%	74.1%	69%	30.9%	58.2%	66.6%	68.7%	85.6%
